In the library only some 9.3% were active in any assay of this set; here they are far more common.
Abs 340nm = compound light absorbance at 340 nm, profiling panel, artefact control, biochemical, MLSMR library, data from PS, PMK, MK assays; compound absorbance at 340 nm, fold over control; fold change at 10 µM; 65,000 tested, under 10 active;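 active = at 10 µM dose, initial 340 nm absorbance at least 2 fold that of control wells; inactive = change under 2 fold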;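 note: initial absorbance extrapolated from kinetic A340 decline of NADH oxidation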
mHtt clearance = clearance of mutant huntingtin inclusions, primary screen, imaging, HeLa Exon1htt(103Q)mCFP, confocal imaging; inhibition, % at 1.5 µM; actives 0.42% (n = 47,000); AID 853, 2007; aggregate imaging; zero = plate's median compound well;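 active = inhibition of aggregate fluorescence above about 70%, also judged a hit by eye on the cell image, limit read from the data, passing the limit was not always enough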;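 note: cells exposed to compound for three days before fixation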
M1 ag = M1 muscarinic receptor agonists, primary screen, CHO-M1 cells, Fluo-4 calcium, agonist mode | Muscarinic acetylcholine receptor M1 | Fluo-4 calcium fluorescence; hits give high values | B-score at 10 µM | actives 3% (n = 64,000);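 active = fluorescence rise, raw or as B-score row- and column-corrected plate score, outside the 99.7% band of its plate's samples, either direction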
Fluor 339 460 = intrinsic fluorescence of library compounds, ex339/em460 – biochemical, MLSMR library, data from DPM-DC assay, artefact control, profiling panel; AID 709, 2007; compound autofluorescence, ex339/em460 nm, NADH buffer; hits give high values; 1 = no-compound wells, NADH background; fluorescence fold increase at 10 µM; actives 5.5% (n = 65,000);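 active = at 10 µM, mean starting fluorescence two-fold or more over control wells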;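 note: signal is the first read of a kinetic run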
NADH coupling = inhibitors of PK/LDH coupling enzymes, profiling panel, artefact control, biochemical, MLSMR library. AID 774, 2007. coupled PK/LDH NADH assays, four targets. IC50, µM (top dose mostly 10 µM), without a hit: top-dose inhibition. actives 0.02% (n = 65,000);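 active = single-dose screening hits from any of four coupled enzyme assays that gave an IC50 when retested across doses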;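 note: the DPM-DC format reads NADH fluorescence rather than 340 nm absorbance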
M1 antag = antagonists of rat M1 muscarinic receptor | Muscarinic acetylcholine receptor M1 (Rattus norvegicus), P08482 | CHO-M1 cells, Fluo-4 calcium, ACh EC80 antagonist mode; hits give low values | B-score at 10 µM | actives 3.4% (n = 64,000) | AID 628, 2007;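 active = calcium fluorescence response, raw or row-and-column corrected B-score, differing from the plate sample mean either way at a set confidence level, mostly lower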
Target sequence (P08482 whole entry, looked up): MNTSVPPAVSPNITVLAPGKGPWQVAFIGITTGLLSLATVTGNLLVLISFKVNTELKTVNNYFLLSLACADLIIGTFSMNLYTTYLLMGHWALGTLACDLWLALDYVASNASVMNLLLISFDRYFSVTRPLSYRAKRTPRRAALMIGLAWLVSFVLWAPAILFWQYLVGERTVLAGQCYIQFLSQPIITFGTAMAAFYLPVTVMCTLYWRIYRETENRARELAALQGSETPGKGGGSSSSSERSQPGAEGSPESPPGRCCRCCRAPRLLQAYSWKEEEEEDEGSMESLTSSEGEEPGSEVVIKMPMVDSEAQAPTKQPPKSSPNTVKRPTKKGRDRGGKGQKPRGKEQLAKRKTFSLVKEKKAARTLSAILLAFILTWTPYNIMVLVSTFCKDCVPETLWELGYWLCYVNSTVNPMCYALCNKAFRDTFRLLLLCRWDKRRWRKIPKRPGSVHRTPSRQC
An asterisk follows results filed as active; ? = inconclusive; . = not tested or not shown.

SMILES	Abs 340nm	mHtt clearance	M1 ag	Fluor 339 460	NADH coupling	M1 antag
COc1ccc(-c2cc(C(F)F)n3ncc(C(=O)N4CCSCC4)c3n2)cc1	1.2	-28	0.92	3.5*	12%	-0.13
CN(C)CCCOC(=O)CCc1ccccc1	1	-29	0.43	1.1	3%	-1.9
CCOC(=O)c1[nH]c2cc(OC)c(OC)cc2c1NC(=O)CN(C)C1CCCCC1	1.1	0	0.7	3.7*	13%	0.33
Cc1cccc(NS(=O)(=O)c2ccccc2)n1	1.1	.	0.25	2.1*	4%	0.32
COC(=O)c1ccc(NC(=O)C2C3C=CC(O3)C2C(=O)O)cc1 (configuration not stated)	1	15	-0.5	1.2	2%	0.11
CCCCC(CC)Cn1c(N)c(C#N)c2nc3ccccc3nc21 (configuration not stated)	1	.	-0.16	5*	8%	0.87
CC1(C)Cc2c(C#N)c(NCCCO)nc(-c3ccccc3)c2CO1	1.1	.	-0.6	2.1*	7%	-0.62
CC1=CC(c2ccccc2)n2nc(N3C(=O)C4CC=CCC4C3=O)nc2N1 (configuration not stated)	1	.	-0.31	2.3*	7%	0.72
c1ccc2[nH]c(CN3CCCCC3)nc2c1	.	19	.	.	.	.
O=C(CSc1nnc(Cc2ccccc2)o1)N1CCCc2ccccc21	1	.	0.0034	1.1	4%	-0.21
CC1CN(c2nc3c(c(=O)n(C)c(=O)n3C)n2Cc2c(Cl)cccc2Cl)CC(C)O1 (configuration not stated)	1	.	-0.28	1.1	4%	3.2*
CCCCN(Cc1cc2cc(OC)ccc2[nH]c1=O)C(=O)COc1ccccc1	1	.	-0.32	1.9	4%	0.58
CCOC(=O)COc1ccc2nsnc2c1Cl	1	?	0.072	2.9*	16%	0.55
Cc1noc(C)c1COc1ccc(C(=O)NCc2ccccn2)cc1	0.99	.	-0.73	1.1	5%	-0.056
COc1cc2c(cc1NCc1ccccn1)oc1ccccc12	1	.	0.13	2.4*	3%	0.13
COc1ccccc1C(=O)Nc1cc(-c2nn3c(C)nnc3s2)ccc1C	1	-14	0.72	1.1	0%	0.081
CCOC(=O)COc1ccc2cc(C(=O)OCC)c(=O)oc2c1	1.1	-1	-0.32	2.3*	5%	0.12
O=C(CSc1ncn[nH]1)N1CCN(S(=O)(=O)c2ccccc2)CC1	.	-9	.	.	.	.
Cc1cc(=O)oc2c(CN(CC(C)C)CC(C)C)c(O)ccc12	.	43	.	.	.	.
CCC1(C)Cc2c(sc3c2c(=O)n(C)c2nnc(SCc4ccccc4)n32)CO1 (configuration not stated)	1	18	-0.003	1.1	2%	0.15
CN1CCCCc2c1[nH]c1ccccc1c2=O	1.1	22	0.2	1.6	7%	-0.4
C1=C(c2ccccc2)Nc2nnnn2C1c1cccs1 (configuration not stated)	.	-34	.	.	.	.
Cn1c(=O)c2c(nc(NC3CCCCC3)n2CC(O)COc2ccccc2)n(C)c1=O (configuration not stated)	0.97	22	2.9	1.1	16%	-0.079
Cc1ccc(S(=O)(=O)N2CCC(C(=O)N3CCC(C(=O)NCc4cccnc4)CC3)CC2)cc1	1	14	-0.056	1	4%	0.044
CCOC(=O)C1CCN(C(=O)c2cnn3c(C)cc(C)nc23)CC1	0.96	.	-0.47	3.5*	15%	0.23
SMILES	Abs 340nm	mHtt clearance	M1 ag	Fluor 339 460	NADH coupling	M1 antag
CCCCN(C(=O)Cn1nnc2ccccc21)C(C(=O)NCCOC)c1ccccc1 (configuration not stated)	.	-8	.	.	.	.
COC(=O)c1cc(OC)c(OC)cc1NC(=O)c1oc2ccccc2c1C	1.1	.	-0.0083	2.5*	16%	0.32
COc1ccc2[nH]c(=O)c(CN(C(C)=O)c3cccc(C)c3)cc2c1	1.1	.	0.8	3.2*	5%	0.98
COC(=O)CSc1nnc(CNc2ccc(Cl)cc2)n1-c1ccccc1	.	-34	.	.	.	.
Cn1c(=O)c2c(nc(SCC(=O)NCc3ccc4c(c3)OCO4)n2Cc2ccc(Cl)cc2)n(C)c1=O	.	81*	.	.	.	.
CCN1CCCC1Cn1cnc2c([nH]c3cccc(Cl)c32)c1=O (configuration not stated)	1	-26	0.6	2.2*	6%	-0.46
Cc1cc2nc(NC3=NCN(Cc4ccc5c(c4)OCO5)CN3)nc(C)c2cc1C	1	.	0.073	1.1	4%	-5.1*
COc1ccc(NC(=O)c2oc3ccccc3c2NC(=O)COc2ccccc2OC)c(OC)c1	1.1	.	0.49	5*	5%	0.32
COc1ccccc1-c1cc(C(=O)NCCc2ccccc2)no1	.	79*	.	.	.	.
COc1ccc2[nH]c(C)c(CN3CCCCC3)c(=O)c2c1	1	.	0.031	2.8*	8%	0.026
NC/C(=N\O)c1ccc(Cl)cc1Cl	1	.	-0.32	1.2	1%	0.088
CCCCCOC(=O)c1c(N)n(CCOC)c2nc3ccccc3nc12	.	46	.	.	.	.
Cc1cc(NCCO)c2ccccc2n1	.	-83	.	.	.	.
Cc1cc(Br)ccc1NC(=O)CNC(=O)CN(C)Cc1nc2ccccc2c(=O)[nH]1	0.98	-18	-0.19	1	5%	0.025
Nc1nc(SCC(=O)N2CCCc3ccccc32)[nH]c(=O)c1-c1ccccc1	1	70*	0.58	1.1	6%	0.71
O=C(NCCCn1ccnc1)c1cc2c(s1)CCCCC2	1	.	0.099	1	3%	-1.3
CCN(CC)Cc1c(O)ccc2c(-c3ccccc3)cc(=O)oc12	1.1	-7	0.92	2.1*	9%	-0.49
CSc1nncc(-c2ccc(F)cc2)n1	1	-1	0.79	1.1	7%	2.6*
COc1ccc(OC)c(C(c2nnnn2C2CCCC2)N2CCc3ccccc3C2)c1 (configuration not stated)	1	73*	4.3	1.1	2%	0.89
O=C(c1cc2c(=O)n3ccccc3nc2s1)N1CCOCC1	1.1	.	0.58	4.9*	10%	0.34
CC(C)N(C(=O)COc1ccc(Br)cc1Cl)C(C)C	1	-27	-0.44	1.1	12%	-0.39
CN1c2cccc3cccc(c23)N(C)C1(C)C	1.1	.	0.069	3.7*	9%	-0.093

Screening data: PubChem BioAssay, several laboratories
